Reference: the supplement of paper PMC13380429

System: Vero E6 infected with SARS-CoV-2
Assay: inhibition of SARS-CoV-2 cytopathic effect; higher = more antiviral protection, active = above 15
Conditions: 48 h

Measured: inhibition of SARS-CoV-2 cytopathic effect

CC(N)CCCC(C)(C)O (stereo not given) [heptaminol]
inactive: 1 nM 0.22% | 8.33 nM 3.55% | 100 nM 2.95% | 833.33 nM -3.4% | 10000 nM 0.76%

O=C1NCCc2[nH]c(-c3ccncc3)cc21
inactive: 1 nM -0.31% | 8.33 nM -0.69% | 100 nM -1% | 833.33 nM -0.56% | 10000 nM -3.45%

CN(CCOc1ccc(NS(C)(=O)=O)cc1)CCc1ccc(NS(C)(=O)=O)cc1 [dofetilide]
inactive: 1 nM -2.98% | 8.33 nM -1.43% | 100 nM -1.55% | 833.33 nM -0.28% | 10000 nM -0.36%

Nc1c2c(nc3c1CCC3)CCCC2 [ipidacrine]
inactive: 1 nM 1.46% | 8.33 nM 1.94% | 100 nM 1.19% | 833.33 nM 0.32% | 10000 nM 3.14%

CC(C)NC[C@@H](O)COc1ccc(CC(N)=O)cc1 (racemic) [atenolol-(+/-)]
inactive: 1 nM -2.25% | 8.33 nM 0.225% | 100 nM 0.74% | 833.33 nM 0.24% | 10000 nM -0.8%

Cn1c(=O)c2c(ncn2CCO)n(C)c1=O [etofylline]
inactive: 1 nM 0.6% | 8.33 nM 0.32% | 100 nM -0.66% | 833.33 nM -1.82% | 10000 nM -1.01%

Cc1ccc(NCCCc2ccccc2)c(N)c1 [NFKB-activation-inhibitor-II]
inactive: 1 nM -0.97% | 8.33 nM -0.96% | 100 nM -1.32% | 833.33 nM -1.12% | 10000 nM 2.24%

COc1ccc(-c2nc(-c3ccc(-c4cccc(Cl)c4)o3)[nH]c2-c2ccc(OC)cc2)cc1 [neurodazine]
inactive: 1 nM 0.83% | 8.33 nM -0.31% | 100 nM 4.87% | 833.33 nM 5.51% | 10000 nM 1.25%

O=C(O)c1cc(O)c2c(Cl)cc(Cl)cc2n1 [5,7-dichlorokynurenic-acid]
inactive: 1 nM 1.65% | 8.33 nM -2.54% | 100 nM -2.79% | 833.33 nM 0.55% | 10000 nM -0.44%

N=C(N)NN=C1C=CC(=NNC(N)=S)C=C1 [ambazone]
inactive: 1 nM 1.75% | 8.33 nM 1.52% | 100 nM 1.46% | 833.33 nM 1.18% | 10000 nM -0.05%

CC(=O)OC[C@H](N)C(=O)O [O-acetyl-L-serine]
inactive: 1 nM 0.15% | 8.33 nM 1.11% | 100 nM 1.58% | 833.33 nM 1.65% | 10000 nM -0.72%

c1ccc2c(Oc3nc(Nc4ccc(N5CCOCC5)cc4)c4ncn(C5CCCCC5)c4n3)cccc2c1 [purmorphamine]
inactive: 1 nM 0.27% | 8.33 nM 1.18% | 100 nM 0.24% | 833.33 nM 2.43% | 10000 nM -5.44%

CC1OC2(CS1)CN1CCC2CC1 (stereo not given) [cevimeline]
inactive: 1 nM -0.26% | 8.33 nM -0.65% | 100 nM -1.15% | 833.33 nM -0.01% | 10000 nM -1.57%

Cc1c(N(C)CS(=O)(=O)O)c(=O)n(-c2ccccc2)n1C [metamizole]
inactive: 1 nM 5.03% | 8.33 nM 0.47% | 100 nM -1.36% | 833.33 nM -3.82% | 10000 nM 0.29%

CCCCNc1ncc2c(-c3ccc(CN4CCN(C)CC4)cc3)cn([C@H]3CC[C@H](O)CC3)c2n1
inactive: 1 nM 1.92% | 8.33 nM 2.77% | 100 nM -0.22% | 833.33 nM -9.69% | 10000 nM 7.04%

O=C(NCCCN1CCC2(CC1)OCc1ccccc12)[C@H]1CCCN1Cc1ccccc1
inactive: 1 nM -4.44% | 8.33 nM -4.12% | 100 nM -5.12% | 833.33 nM -1.81% | 10000 nM 0.56%

O=C1NC(=O)C(c2ccccc2[N+](=O)[O-])=C1Nc1ccc(O)c(Cl)c1
inactive: 1 nM -2.14% | 8.33 nM -1.36% | 100 nM -2.09% | 833.33 nM 1.29% | 10000 nM 6.31%

C#Cc1cccc(Nc2ncnc3cc(OCCOC)c(OCCOC)cc23)c1 [erlotinib]
inactive: 1 nM -0.8% | 8.33 nM -0.26% | 100 nM -1.96% | 833.33 nM -4.63% | 10000 nM -14.6%

COc1cc(OC)nc(O[C@H](C(=O)O)C(OC)(c2ccccc2)c2ccccc2)n1 [darusentan]
inactive: 1 nM 0.26% | 8.33 nM -0.2% | 100 nM 0.62% | 833.33 nM -2.26% | 10000 nM -0.49%

Cc1onc(-c2ccccc2)c1C(=O)N[C@@H]1C(=O)N2[C@@H]1SC(C)(C)[C@@H]2C(=O)O [oxacillin]
inactive: 1 nM 0.69% | 8.33 nM 1.54% | 100 nM 2.17% | 833.33 nM 3.32% | 10000 nM 1.32%

C[C@]1(O)C[C@@H](c2nc(-c3ccc4ccc(-c5ccccc5)nc4c3)c3c(N)nccn32)C1 [linsitinib]
inactive: 1 nM 1.22% | 8.33 nM -0.2% | 100 nM -1.12% | 833.33 nM 0.58% | 10000 nM 1.2%

N=C(N)NCCC[C@@H](NC(=O)[C@@H]1CCCN1C(=O)[C@@H]1CSSCCC(=O)N[C@@H](Cc2ccc(O)cc2)C(=O)N[C@@H](Cc2ccccc2)C(=O)N[C@@H](CCC(N)=O)C(=O)N[C@@H](CC(N)=O)C(=O)N1)C(=O)NCC(N)=O [desmopressin-acetate]
inactive: 1 nM -0.33% | 8.33 nM -2.9% | 100 nM 0.69% | 833.33 nM 0.25% | 10000 nM 0.02%

CN=c1nc(-c2ccccc2)n(-c2ccccc2)s1
inactive: 1 nM 1.73% | 8.33 nM 0.95% | 100 nM -0.38% | 833.33 nM 0.89% | 10000 nM -1.43%

CCCCCCCCCCCCCCCCCCCCCCO [docosanol]
inactive: 1 nM -8.94% | 8.33 nM -7.8% | 100 nM -10.4% | 833.33 nM -7.91% | 10000 nM -4.03%

Nc1nc(Cl)nc2c1ncn2[C@@H]1O[C@H](CO)[C@@H](O)[C@@H]1F [clofarabine]
inactive: 1 nM 0.13% | 8.33 nM 2.08% | 100 nM 1.42% | 833.33 nM 2.37% | 10000 nM 3.69%

COc1cc2ncnc(Nc3ccc(F)c(Cl)c3)c2cc1OCCCN1CCOCC1 [gefitinib]
inactive: 1 nM -1.32% | 8.33 nM -0.45% | 100 nM -4.25% | 833.33 nM -11.2% | 10000 nM -22.2%

COc1ccc(C(=O)CC2(O)C(=O)Nc3c(Cl)ccc(Cl)c32)cc1 (stereo not given)
inactive: 1 nM 2.13% | 8.33 nM 3.01% | 100 nM -1.11% | 833.33 nM 1.43% | 10000 nM -1.83%

N=C(N)c1ccc(-c2ccc(-c3ccc(C(=N)N)cc3)o2)cc1 [furamidine]
inactive: 1 nM -2.49% | 8.33 nM 0.26% | 100 nM -3.62% | 833.33 nM 0.94% | 10000 nM 2.72%

Cc1cc(/C=C/c2ccc3cc(N(C)C)ccc3[n+]2C)c(C)n1-c1ccccc1 [pyrvinium-pamoate]
inactive: 1 nM -1.06% | 8.33 nM -0.84% | 100 nM -3.02% | 833.33 nM -2.46% | 10000 nM -13.7%

COc1cccc([C@H](O)C2CCN(CCc3ccc(F)cc3)CC2)c1OC [volinanserin]
inactive: 1 nM -1.28% | 8.33 nM -0.6% | 100 nM -3.32% | 833.33 nM -1.38% | 10000 nM -2.28%

OC(c1cc(C(F)(F)F)nc2c(C(F)(F)F)cccc12)C1CCCCN1 (stereo not given) [mefloquine]
active: 10000 nM 73.3%
inactive: 1 nM -1.64% | 8.33 nM 0.59% | 100 nM -0.03% | 833.33 nM -3.31%

CN(C)c1nc(N(C)C)nc(N(C)C)n1 [altretamine]
inactive: 1 nM 2.31% | 8.33 nM -1.41% | 100 nM 0.54% | 833.33 nM -0.29% | 10000 nM 2.53%

C#C[C@]1(O)CC[C@H]2[C@@H]3CCC4=CC(=O)CC[C@@H]4[C@H]3CC[C@@]21CC [norgestrel]
inactive: 1 nM -2% | 8.33 nM -0.115% | 100 nM 2.25% | 833.33 nM -0.065% | 10000 nM 0.025%

CCn1nc(C(=O)O)c(=O)c2cc3c(cc21)OCO3 [cinoxacin]
inactive: 1 nM 0.52% | 8.33 nM -0.24% | 100 nM 0.19% | 833.33 nM 0.12% | 10000 nM -1.09%

CCCCN1CCCCC1C(=O)Nc1c(C)cccc1C (stereo not given) [bupivacaine]
inactive: 1 nM 2.92% | 8.33 nM -0.56% | 100 nM -2.62% | 833.33 nM 1.82% | 10000 nM 0.61%

Cc1nc[nH]c1CCN [4-methylhistamine]
inactive: 1 nM -0.91% | 8.33 nM -0.74% | 100 nM -0.39% | 833.33 nM -2.08% | 10000 nM 0%

CNC(=O)c1c(-c2ccc(F)cc2)oc2cc(N(CCO)S(C)(=O)=O)c(C3CC3)cc12 [nesbuvir]
inactive: 1 nM 0.34% | 8.33 nM 0.12% | 100 nM 0.33% | 833.33 nM -1.14% | 10000 nM -3.08%

CCC(CC)C(c1ccc(Nc2nc3ccccc3s2)cc1)n1cncn1 (stereo not given) [talarozole]
inactive: 1 nM 3.05% | 8.33 nM 0.68% | 100 nM 0.42% | 833.33 nM 1.31% | 10000 nM 4.15%

CNC(=O)c1cc(Oc2ccc(NC(=O)Nc3ccc(Cl)c(C(F)(F)F)c3)cc2)ccn1 [sorafenib]
active: 10000 nM 16.4%
inactive: 1 nM -0.83% | 8.33 nM 1.38% | 100 nM 2.59% | 833.33 nM 2.85%

CCOC(=O)c1ncc2[nH]c3ccc(OCc4ccccc4)cc3c2c1COC
inactive: 1 nM 2.48% | 8.33 nM 0.26% | 100 nM 0.32% | 833.33 nM 2.46% | 10000 nM -5.3%
